VLA-4 inh: inhibition in a human VLA-4 binding assay | VLA-4 expressing cells, ligand binding flow cytometry | inhibition, % (about 7 µM as worked out from the volumes in the protocol) | actives 0.2% (n = 330,000) | AID 2557; in the data active means inhibition above about 50%
APOBEC3G inh: blocks human APOBEC3G single-stranded DNA deamination | recombinant A3G, ssDNA deamination FAM/TAMRA fluorescence | Q9HC16 | AID 493012 | inhibition, % at 20 µM | actives 0.28% (n = 330,000);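 active means inhibition of at least 40% at 20 µM, with no more than 30% in the related APOBEC3A deaminase screen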;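 further: plate controls were DMSO wells with A3G for no effect and wells lacking A3G enzyme for full effect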
CendR NRP1 mod: alters CendR peptide binding to human NRP-1 | O14786 | FAM-RPARPAR peptide binding to NRP-1, fluorescence polarization | inhibition, % at 25 µM | actives 0.85% (n = 360,000) | AID 602438;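 active means inhibition or corrected inhibition above about 18%, plus a signal ratio from 0.5 to 1.5, limit read from the data, passing the limit was not always enough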
Target sequence (O14786 whole entry, looked up): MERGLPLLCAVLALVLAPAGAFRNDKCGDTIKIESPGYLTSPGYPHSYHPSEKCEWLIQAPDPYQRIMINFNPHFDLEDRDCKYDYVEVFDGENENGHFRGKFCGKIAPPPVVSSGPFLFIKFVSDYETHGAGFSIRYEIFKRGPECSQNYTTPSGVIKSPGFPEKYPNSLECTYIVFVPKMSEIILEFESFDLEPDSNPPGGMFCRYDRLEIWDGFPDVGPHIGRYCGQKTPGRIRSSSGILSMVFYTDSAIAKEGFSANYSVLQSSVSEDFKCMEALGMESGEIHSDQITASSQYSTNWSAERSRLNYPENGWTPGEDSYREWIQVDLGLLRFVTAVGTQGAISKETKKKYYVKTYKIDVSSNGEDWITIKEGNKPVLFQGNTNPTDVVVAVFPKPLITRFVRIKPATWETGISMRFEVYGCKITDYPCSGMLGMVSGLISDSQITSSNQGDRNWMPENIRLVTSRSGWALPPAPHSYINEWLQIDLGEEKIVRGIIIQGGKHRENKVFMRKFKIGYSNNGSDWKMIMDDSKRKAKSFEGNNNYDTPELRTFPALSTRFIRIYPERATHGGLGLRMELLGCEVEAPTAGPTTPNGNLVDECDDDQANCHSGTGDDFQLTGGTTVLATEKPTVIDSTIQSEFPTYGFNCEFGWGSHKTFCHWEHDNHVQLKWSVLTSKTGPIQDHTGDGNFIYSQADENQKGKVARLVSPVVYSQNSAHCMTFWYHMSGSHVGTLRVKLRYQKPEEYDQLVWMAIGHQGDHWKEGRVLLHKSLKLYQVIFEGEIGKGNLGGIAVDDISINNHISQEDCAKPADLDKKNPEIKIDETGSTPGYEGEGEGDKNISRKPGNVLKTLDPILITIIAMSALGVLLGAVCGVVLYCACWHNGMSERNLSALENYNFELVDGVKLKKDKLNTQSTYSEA
beta cell repl: induces beta-cell replication in MIN6 cells | AID 2380 | proliferation, % at 10 µM | actives 0.29% (n = 330,000) | MIN6 cells proliferation, ATPlite luminescence, 48 h; cells starved in 0.2% serum; 100% = growth in 10% serum;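 active means compounds whose signal lies at least 3.5 SD above the mean of all wells on their plate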;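 further: 0% = DMSO-treated cells in low-serum medium and 100% = 10% serum control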
A3A deaminase: human APOBEC3A DNA deaminase inhibition. inhibition, % at 20 µM. actives 0.41% (n = 330,000). P31941. recombinant A3A, FAM/TAMRA ssDNA deamination fluorescence;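 active means at least 40% inhibition at 20 µM here, with at most 30% in a related deaminase screen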;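 further: plate controls were A3A with DMSO for no effect and wells lacking A3A enzyme for full effect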
* marks the source's active call; other numbers are inactive results; i = inactive; . = no result shown. Rows were chosen to be rich in hits. Some 1.8% of all compounds tested hit in one or more screens of this group.

SMILES	VLA-4 inh	APOBEC3G inh	CendR NRP1 mod	beta cell repl	A3A deaminase
COc1ccc(NC(=S)NC2CC3CCC(C2)N3Cc2ccco2)cc1 (centres undefined)	2	-9	21*	5	-2
COc1cc(/C=N/NC(=O)c2ccc(=O)[nH]n2)ccc1O	5	-9	0	0.0*	-3
O=C(CN1C(=O)NC2(CCCC2)C1=O)Nc1ccc(C(F)(F)F)cc1	7	-9	6	1	-2
Oc1ccc2sc(-c3ccccc3O)c(-c3ccc(OCCN4CCCCC4)cc3)c2c1	.	.	7	.	.
Cc1ccc(NS(=O)(=O)c2ccc(NS(=O)(=O)c3cccs3)cc2)cc1	11	-8	-8	-1	-6
COc1ccc2[nH]c3c(c(=O)c2c1)CCCC3	.	.	-3	.	.
CCOc1ccc(-n2c(=O)[nH]cc(C(=O)Nc3ccc(OC)c(OC)c3)c2=O)cc1	-13	-2	7	1	4
O=C(NC1CCC(Oc2ccc(C(=O)O)cc2)CC1)NC12CC3CC(CC(C3)C1)C2 (centres undefined)	2	-6	-5	0	-1
COc1ccccc1NS(=O)(=O)c1cc(NC(=O)c2ccc3c(c2)OCCO3)ccc1C	10	-4	30*	-2	0
COCCNC(=O)C1Cc2cc(S(=O)(=O)N3CCCC3)ccc2N1C(C)=O (centres undefined)	7	15	24*	0	4
Cc1oc(S(=O)(=O)N2CCCCC2)cc1NC(=O)Nc1ccc(F)cc1	8	-8	6	-2	6
C/C(Cl)=C/CSc1nn2c(=O)c3ccccc3nc2s1	0	16	26*	0	2
O=C(Nc1nnc(C2CC2)s1)c1cccs1	4	7	25*	-1	-4
CCN(CC)c1ccc(NC2=C(Cl)C(=O)c3ccccc3C2=O)cc1	54*	.	36*	.	.
COc1cc2c(c(OC)c1OC)-c1c(cc3c(c1OC)OCO3)[C@@H](OC(C)=O)[C@H](C)[C@H](C)C2	25	-1	27*	-5	1
O=c1cc(-c2ccccc2)[nH]c2ccc(F)cc12	-5	.	23*	.	.
CCN(C(=O)COc1ccc(F)cc1Br)c1c(N)n(Cc2ccccc2)c(=O)[nH]c1=O	15	-6	13	0	-4
CCN(C(=O)CSc1nnc(-c2ccccc2Cl)n1C1CCCC1)C1CCS(=O)(=O)C1 (centres undefined)	2	2	20*	0	3
O=C(CN1C(=O)C(=O)N(C2CCCC2)C1=O)Nc1ccc(F)cc1F	.	-4	9	-2	1
CCN1CCN(c2ccc(S(=O)(=O)N3CCCCC3)cc2NC(=O)Cc2ccccc2F)CC1	-17	-14	6	-3	3
CCC(C)Nc1nc(N)c([N+](=O)[O-])c(Nc2ccccc2OC)n1 (centres undefined)	14	-7	6	-4	-2
CCC(=O)N1CCc2cc(S(=O)(=O)N3CCc4ccccc43)ccc21	0	9	16	0	2
Cc1onc(-c2ccccc2)c1C(=O)Nc1c(C)n(C)n(-c2ccccc2)c1=O	20	-3	38*	2	5
COc1ccc(C(=O)c2nccc3cc(OC)c(OC)cc23)cc1OC	23	5	26*	0	5
O=c1oc2ccc(Br)cc2cc1-c1nc2ccccc2o1	-7	-2	-8	-1	-5
SMILES	VLA-4 inh	APOBEC3G inh	CendR NRP1 mod	beta cell repl	A3A deaminase
Cc1occc1C(=O)N1N=C(C2CC2)CC1(O)C(F)(F)F (centres undefined)	8	0	34*	-4	-2
CN(C)C(=O)Cn1cc(S(=O)(=O)Cc2ccccc2)c2ccccc21	-6	-4	8	2	-1
COc1ccccc1NOC(=O)CCOc1ccccc1	.	.	-1	.	.
COc1cc(OC)c2ccc(=O)oc2c1C(CCN1CCCCC1)c1ccc(N(C)C)cc1 (centres undefined)	6	-10	18*	-4	-8
Cc1cc(C(=O)OCC(=O)Nc2cccc(S(N)(=O)=O)c2)c2ccccc2n1	-5	-7	6	0	-2
CCOC(=O)C1=CCC2C(=O)N(C)C(=O)C12 (centres undefined)	.	.	-4	.	.
N#C/C(=C\c1ccc2c(c1)OCO2)C(=O)NCc1ccco1	14	-8	5	2	-3
CCCCCCCCCOC(=O)C(CC(=O)O)N1CCOCC1 (centres undefined)	-1	-4	32*	-5	-5
CC(C)Oc1ccc(S(=O)(=O)N2CCOCC2)cc1NC(=O)c1cccc(S(=O)(=O)N2CCCC2)c1	.	.	5	.	.
O=C(NCC1COc2ccccc2O1)c1ccc(F)c(S(=O)(=O)N2CCOCC2)c1 (centres undefined)	.	-4	-12	-4	0
Cc1cc(N=Nc2c(O)c3ccccc3[nH]c2=O)ccc1N=Nc1ccc(C(=O)N(C)C)cc1	.	-4	23*	1	2
O=C1CCN(CCc2ccccc2)CCN1CCSc1ccc(Br)cc1	.	-7	23*	-5	0
COc1ccc(NC(=O)C2C(=O)NC3(C)CC2c2ccccc2O3)cc1 (centres undefined)	-3	-5	33*	-5	-3
COc1ccc(/C=C/C(=O)Nc2cccc(F)c2)cc1S(=O)(=O)N1CCOCC1	16	-5	23*	-2	0
COc1ccc(N(C)S(=O)(=O)c2cccc(C(=O)N3CCN(S(=O)(=O)c4ccc(C)cc4)CC3)c2)cc1	16	-1	-18	-4	1
Cc1cc(=O)oc2c(CN3CCCCC3)c(O)ccc12	.	.	3	.	.
CCCN(CCC)C(=O)Cn1c(=O)c2sccc2n2c(=S)sc(-c3ccccc3)c12	i	9	42*	-4	6
CN1CCN(C(=O)/C(=C/c2cn(S(=O)(=O)N(C)C)c3ccccc23)NC(=O)c2ccccc2)CC1	11	-3	18	-3	-5
CCOc1nc2cnccc2n(CC(=O)Nc2c(F)c(F)cc(F)c2F)c1=O	-3	-4	-2	-1	-1
CCOC(=O)C1=C(C)N(CCCC(=O)O)C(=O)NC1c1ccccc1 (centres undefined)	26	-2	30*	-2	-2
COc1ccc(C(=O)N2CCCC(Nc3ccc(C)c(C)c3)C2)c(OC)n1 (centres undefined)	4	-9	3	-4	-3
Cc1cc(C)c(C#N)c(N2CCN(CCOc3ccc(Cl)cc3)CC2)n1	-6	13	27*	-2	2
COC(=O)C(NC(=O)CCC(=O)N[C@@H](C(=O)OC)c1ccccc1)c1ccccc1 (some centres undefined)	-19	-15	25*	0	-4
O=C(NCc1ccccn1)c1ccc(NS(=O)(=O)c2ccccc2)cc1	1	-8	22*	1	0

Assay outcomes deposited in PubChem BioAssay by several laboratories.
